Where “and” joins values, the source holds several entries; their conditions need not be identical. Equal entries are not always repeated. The campaign covered roughly 380,000 compounds. About 1,300 (0.34%) were called active.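 The calls were made as follows: active = drop in luminescence signal, shown as inhibition above about 50% in the replicate tests (limit read from the data, passing the limit was not always enough); inconclusive = probably only some replicates passing the limit; inactive = the rest.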 The list comes from a sample in which actives are over-represented; it also holds similar structures and randomly drawn compounds. Some structures have more than one record in an assay (separate samples or runs), and their calls can disagree.
System: Drosophila bursicon receptor LGR2 (rickets)
Assay: LGR2 cAMP reporter signal reduction – cell-based, HEK293, CRE-luciferase reporter, bursicon stimulation, primary screen (AID 720647);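 also: agonist challenge used bursicon conditioned medium at about half maximal strength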
Details: bursicon-stimulated, 4 h, at 9.99 µM, stronger effect = higher value

inhibition, inactive:
C/C(=N/OC(=O)c1c(-c2c(F)cccc2Cl)noc1C)c1cnccn1 32.3%, C[C@H](CO)N1C[C@H](C)[C@H](CN(C)Cc2ccncc2)Oc2ccc(NC(=O)C3CCCCC3)cc2CC1=O 10.2%, CO[C@@H]1CN(C)C(=O)c2cc(NS(C)(=O)=O)ccc2OC[C@@H](C)N(C(=O)C2CCC2)C[C@@H]1C -11.1%, O=S(=O)(Cc1noc(-c2ccc(OC(F)(F)F)cc2)n1)c1ccc(F)cc1 -18.2%, CCCNC(=O)C[C@@H]1CC[C@H]2[C@H](COc3ccc(NC(=O)c4ccc(Cl)cc4)cc3C(=O)N2C)O1 -13.7%, CCC(=O)N1CC(=O)N2[C@@H](CO)[C@H](c3ccc(C#CC4CCCC4)cc3)[C@@H]2C1 -13.8%, O=C(CNCc1ccc(Cl)cc1)Nc1cccc(C(=O)O)c1 22.7%, Cc1ccc(-c2cnc3c(c2)C(=O)N([C@H](C)CO)C[C@H](C)[C@@H](CN(C)S(C)(=O)=O)O3)cc1 14.4%, Nc1nc2c(Br)ccc(Br)c2cc1C(=O)NCCc1ccccc1 -7.19%, CCS(=O)(=O)N1CC2(CN(Cc3ccccc3)[C@@H](CO)c3c2c2ccc(OC)cc2n3C)C1 -9.3%, C[C@@H]1CN([C@@H](C)CO)C(=O)c2cc(NS(=O)(=O)c3ccccc3)ccc2O[C@H]1CN(C)S(=O)(=O)c1ccc(Cl)cc1 13.5%, CCc1nc2cccnc2n1-c1ccc(C(=O)O)cc1 -11.5%, O=C1c2ccccc2C(Nc2ccc3c(c2)OCCO3)N1Cc1ccco1 (configuration not stated) 0.038%, COC(=O)c1cc(NC2c3ccccc3C(=O)N2c2ccc(Cl)cn2)cc(C(=O)OC)c1 (configuration not stated) -4.93%, CCOc1cc(C(=O)OCC(=O)Nc2cccc(C)c2)ccc1OCC(=O)N1CCOCC1 16.2%, COc1ccc(-c2ccccc2[C@H]2[C@@H](CO)N(C(=O)C3CCC3)[C@H]2C#N)cc1 3.46%, Cc1cc(C(=O)CSc2nc(N)cc(=O)[nH]2)c(C)n1-c1cccc(F)c1 1.57%, COc1ccc2c3c(n(C)c2c1)[C@H](CO)NCC31CCN(C(=O)Nc2ccccc2F)CC1 -4.04%, CCC(=O)N(C)C[C@@H]1Oc2cc(-c3ccc(C#N)cc3)ccc2S(=O)(=O)N([C@@H](C)CO)C[C@@H]1C -4.05%, Cc1ccc2oc(=O)c3cnn(CC(=O)N4CCCCCC4)c3c2c1 15.6%, Cc1c(C(=O)NCCN(C)C)oc2ccc(S(=O)(=O)N3CCCC3)cc12 -6.68%, O=C(C[C@H]1C=C[C@H](NC(=O)CC2CC2)[C@@H](CO)O1)NCc1ccccc1 -1.04%, O=C(C[C@H]1CC[C@H]2[C@@H](COC[C@@H](O)CN2Cc2ccccc2)O1)N[C@@H]1CCN(Cc2ccccc2)C1 1.95%, COc1cccc(CNC(=O)C[C@@H]2CC[C@@H]3[C@H](COc4ccc(NC(C)=O)cc4C(=O)N3C)O2)c1 18.5%, COCC(=O)N1[C@H](CNC(=O)c2ccccn2)[C@H](c2ccccc2)[C@@H]1CO 0.589%, Cc1nc(NC(=O)c2ccc3c(c2)OCCO3)ccc1Br -47%, C[C@@H]1CN([C@@H](C)CO)C(=O)c2cc(-c3ccc(C#N)cc3)cnc2O[C@@H]1CN(C)Cc1cccnc1 21.1%, C[C@H]1CN([C@@H](C)CO)S(=O)(=O)c2ccc(C#Cc3cccc(F)c3)cc2O[C@@H]1CN(C)S(=O)(=O)c1cn(C)cn1 16.7%, O=C(C[C@@H]1CC[C@H](NC(=O)C2CCOCC2)[C@@H](CO)O1)Nc1ccccc1 -3.27%, C[C@H]1CN([C@@H](C)CO)C(=O)c2cccc(NS(=O)(=O)c3ccccc3)c2O[C@@H]1CN(C)S(=O)(=O)c1cn(C)cn1 6.37%, CC(C)C(=O)NC(NC(=S)NC1CCS(=O)(=O)C1)C(Cl)(Cl)Cl (configuration not stated) -0.282%, Cc1noc(C)c1NC(=O)Nc1ccc2c(c1)C(=O)N([C@@H](C)CO)C[C@@H](C)[C@H](CN(C)Cc1ccc(C(F)(F)F)cc1)O2 -7.29%, C[C@@H]1CCCCO[C@H](CN(C)CC2CC2)[C@@H](C)CN([C@H](C)CO)C(=O)c2cc(NC(=O)Cc3ccccc3)ccc2O1 2.52%, COc1ccc2c3c(n(C)c2c1)[C@@H](CO)N(C(=O)c1ccccn1)CC31CN(C)C1 2.95%, N#CCCN(C(=O)COC(=O)c1ccc2c(c1)OCCO2)c1ccccc1 4.75%, C[C@@H]1CN([C@@H](C)CO)C(=O)CCCn2cc(nn2)CO[C@H]1CN(C)Cc1ccc(C(=O)O)cc1 6.13%, Cc1ccc(N2CCN(c3ccc([N+](=O)[O-])cn3)CC2)c(C)c1 4.63%, C[C@H](CO)N1C[C@H](C)[C@H](CN(C)Cc2ccccc2)OCCCC[C@H](C)Oc2ccc(NC(=O)Cc3ccccc3)cc2C1=O 24%, CCS(=O)(=O)N1CC2(C1)CN(S(=O)(=O)c1ccccc1)[C@H](CO)c1c2c2ccc(OC)cc2n1C -11.1%, CC12CCC(=O)C=C1CCC1C2C(O)CC2(C)C1CCC2(O)C(O)CO (configuration not stated) -20.1%, C[C@H]1CN([C@@H](C)CO)C(=O)c2cc(NC(=O)Cn3cnnn3)ccc2O[C@H]1CN(C)C(=O)NC1CCCCC1 -0.859%, C[C@H]1CCCCO[C@H](CN(C)C(=O)Nc2ccccc2)[C@@H](C)CN([C@@H](C)CO)C(=O)c2cc(NC(=O)CCC(F)(F)F)ccc2O1 8.75%, COCC(=O)Nc1ccc2c(c1)[C@H]1C[C@@H](CC(=O)NCc3ccccc3F)O[C@H](CO)[C@H]1O2 -12.4%, C[C@@H]1CN([C@@H](C)CO)C(=O)c2cc(NC(=O)Cc3ccccc3)ccc2O[C@H]1CN(C)CC1CC1 -1.21%, Cc1cc(C(=O)COc2ccccc2Cl)c(C)n1C1CC1 -70%, CC(C)NC(=O)Nc1ccc2c(c1)CC(=O)N([C@H](C)CO)C[C@@H](C)[C@@H](CN(C)C(=O)Nc1ccc3c(c1)OCO3)O2 -3.26%, Cc1nc(N2[C@H](CO)[C@H](c3ccccc3)[C@H]2CNCC2CCCCC2)sc1C -6.28%, C[C@@H]1CN([C@@H](C)CO)C(=O)c2cc(NS(=O)(=O)c3ccccc3)ccc2O[C@H]1CN(C)CC1CCCCC1 -4.25%, N#C[C@@H]1N[C@H](CO)[C@@H]1c1ccc(/C=C/c2ccccc2)cc1 -52.3%, CO[C@H]1CN(C)C(=O)c2cc(NC(=O)Nc3ccc4c(c3)OCO4)ccc2OC[C@@H](C)NC[C@@H]1C -36.2%, CNC[C@@H]1Oc2ccc(NC(=O)Nc3ccc4c(c3)OCO4)cc2C(=O)N([C@H](C)CO)C[C@@H]1C -5.83%, COC(=O)Nc1ncc(CN2C(=O)c3ccccc3C2=O)s1 -22.5%, CCOC(=O)C1=C(C)c2ccccc2OC1C(=O)OCC (configuration not stated) -7.81%, Cn1cnc(S(=O)(=O)N2C[C@@H]3N[C@H](C2)C3c2ccc(/C=C/c3ccccc3)cc2)c1 (some centres not stated) 7.15% and -2.81%, COc1ccc(-c2ccc3c(c2)[C@@H]2[C@@H](CCN2S(=O)(=O)c2ccccc2F)[C@H](CO)N3)cc1 -25.5%, C[C@@H]1CN([C@H](C)CO)C(=O)Cc2cc(NS(C)(=O)=O)ccc2O[C@@H]1CN(C)C(=O)Nc1ccc2c(c1)OCO2 -12.8%, COc1ccc(S(=O)(=O)N(C)C[C@@H]2OCCCC[C@@H](C)Oc3ccc(N(C)C)cc3C(=O)N([C@@H](C)CO)C[C@@H]2C)cc1 -3.31%, COc1ccc(-c2ccc(C3[C@@H]4CN(S(=O)(=O)c5cn(C)cn5)C[C@H]3N4)cc2)cc1 (some centres not stated) -3.69%

inhibition, active:
COc1cccc(/C=C/c2ccc3ccccc3n2)c1OC(C)=O 84.6%, CCCCCCCCn1c2c(c(=N)c3c1CCC3)CCCC2 52.6%, O=S1(=O)CCC(NC(=S)SCc2ccccc2Br)C1 (configuration not stated) 69.2%, COc1ccc2c(c1)c(=Cc1ccc(N(C)C)cc1)c1cc(-c3ccccc3)[n+](C)n12 102%, Cc1ccc(-c2cn3cc([N+](=O)[O-])ccc3n2)cc1 67.1%, C(=N\Nc1ccc2ccccc2n1)/c1ccc2c(c1)OCO2 80.4%, Cc1ccc2oc(=O)c3cnn(CC(=O)N(Cc4ccco4)C4CCCCC4)c3c2c1 64.3%, Cc1cc(C(=O)COC(=O)C2CC2)c(C)n1-c1ccc(F)cc1 81.6%, O=C(CSC(=S)N1CCOCC1)c1ccccc1 69.5%, CSc1ncnc2c1ncn2CC(=O)C1CCC2C3CCC4=CC(=O)CCC4(C)C3CCC12C (configuration not stated) 89.8%, O=C(COC(=O)c1ccccc1)c1ccc2c(c1)OCCO2 66.7%, CCc1ccc2oc(-c3ccc(N)cc3)nc2c1 75.2%, O=C(O)c1cccc(NC(=S)N/N=C/c2c[nH]c3ccccc23)c1 75.5%

inhibition, 53% (active) and -30.1% (inactive):
Cn1cnc(S(=O)(=O)N2C[C@@H]3N[C@H](C2)C3c2ccc(-c3ccccc3F)cc2)c1 (some centres not stated)

Source: PubChem BioAssay AID720647 (Broad Institute, 2013)
